Results: PubChem BioAssay AID1159580 (chemical genetic matrix, 2015)
“And” between values parts separate entries of the source, which are not always exact repeats. Equal entries are not always repeated. About 2,000 (36%) of roughly 5,500 compounds were called active. Roughly 18% stayed inconclusive and do not appear here. No stated cut-off is given here; in the data, active means normalized growth mostly below about 0.91 (no sharp cut-off); inconclusive means no clear call, values can overlap the other calls; inactive means mostly above about 0.92. The list shows a part of the results.

Experiment: chemical genetic growth profiling, strain panel (AID 1159580);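 further: tested at 20 µM; growth read once vehicle control cultures reached saturation at 30 °C; 1 = growth at the plate median or of vehicle wells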
Settings: S. cerevisiae deletion strains, growth OD

Measured: normalized growth

CN(C)CCCN1c2ccccc2CCc2ccc(Cl)cc21
inactive: locus YAL013W, strain DEP1, stronger effect = lower value 0.92 and 0.962 | locus YAL030W, strain snc1, stronger effect = lower value 1 | locus YAL040C, strain CLN3, stronger effect = lower value 1.02 | locus YBL061C, strain skt5, stronger effect = lower value 1.01 | locus YBR009C, strain hhf1, stronger effect = lower value 0.944 | locus YBR023C, strain chs3, stronger effect = lower value 1.01 | locus YBR171W, strain sec66, stronger effect = lower value 0.99 | locus YBR229C, strain ROT2, stronger effect = lower value 0.975 | locus YBR231C, strain swc5, stronger effect = lower value 1.01 | locus YBR279W, strain paf1, stronger effect = lower value 0.996 | locus YCL011C, strain gbp2, stronger effect = lower value 0.984 | locus YCL016C, strain dcc1, stronger effect = lower value 0.994 | locus YCL029C, strain bik1, stronger effect = lower value 1 | locus YCL061C, strain MRC1 (second series), stronger effect = lower value 0.999 | locus YCL061C, strain MRC1, stronger effect = lower value 1 | locus YCL069W, strain vba3, stronger effect = lower value 1 | locus YCR088W, strain abp1, stronger effect = lower value 1 | locus YDL005C, strain med2, stronger effect = lower value 1.03 | locus YDL040C, strain nat1, stronger effect = lower value 0.998 | locus YDL101C, strain DUN1, stronger effect = lower value 0.977 | locus YDL185W, strain tfp1, stronger effect = lower value 0.984 | locus YDL192W, strain arf1, stronger effect = lower value 0.933 | locus YDR001C, strain nth1, stronger effect = lower value 1.01 | locus YDR069C, strain doa4, stronger effect = lower value 0.919 | locus YDR101C, strain arx1, stronger effect = lower value 1 | locus YDR150W, strain NUM1, stronger effect = lower value 1.01 | locus YDR159W, strain sac3, stronger effect = lower value 1.04 | locus YDR195W, strain ref2 1.07 | locus YDR297W, strain sur2, stronger effect = lower value 1.01 | locus YDR318W, strain mcm21, stronger effect = lower value 0.978 | locus YDR334W, strain swr1, stronger effect = lower value 1.01 | locus YDR335W, strain msn5, stronger effect = lower value 1 | locus YDR392W, strain spt3, stronger effect = lower value 0.93 | locus YDR502C, strain sam2, stronger effect = lower value 0.963 | locus YEL003W, strain gim4, stronger effect = lower value 0.984 | locus YEL037C, strain rad23, stronger effect = lower value 1 | locus YEL061C, strain CIN8 (second series), stronger effect = lower value 1.01 | locus YEL061C, strain CIN8, stronger effect = lower value 0.99 | locus YER002W, strain NOP16, stronger effect = lower value 1.08 | locus YER015W, strain faa2, stronger effect = lower value 0.972 | locus YER016W, strain bim1, stronger effect = lower value 1 | locus YER110C, stronger effect = lower value 0.999 | locus YER111C, strain swi4, stronger effect = lower value 0.994 | locus YER155C, strain BEM2 (second series), stronger effect = lower value 1.01 | locus YER155C, strain BEM2, stronger effect = lower value 1 | locus YER167W, strain BCK2, stronger effect = lower value 0.952 | locus YGL078C, strain dbp3, stronger effect = lower value 0.989 | locus YGL086W, strain mad1, stronger effect = lower value 0.967 | locus YGL167C, strain pmr1, stronger effect = lower value 1 | locus YGL173C, strain kem1, stronger effect = lower value 0.967 | locus YGL227W, strain vid30, stronger effect = lower value 0.993 | locus YGL240W, strain doc1, stronger effect = lower value 1 | locus YGL248W, strain PDE1, stronger effect = lower value 0.917 | locus YGL253W, strain hxk2, stronger effect = lower value 0.971 | locus YHR013C, strain ard1, stronger effect = lower value 0.852 | locus YHR079C, strain IRE1 (second series), stronger effect = lower value 0.992 | locus YHR079C, strain IRE1, stronger effect = lower value 0.981 | locus YHR094C, strain hxt1, stronger effect = lower value 0.993 | locus YHR129C, strain ARP1, stronger effect = lower value 0.986 | locus YHR142W, strain chs7, stronger effect = lower value 0.977 | locus YHR200W, strain rpn10, stronger effect = lower value 0.998 | locus YIL073C, strain SPO22, stronger effect = lower value 0.79 | locus YIL125W, strain kgd1, stronger effect = lower value 0.993 | locus YIR030C, strain dcg1, stronger effect = lower value 0.995 | locus YJL092W, strain hpr5, stronger effect = lower value 1.01 | locus YJL095W, strain BCK1 (second series), stronger effect = lower value 0.997 | locus YJL115W, strain asf1, stronger effect = lower value 0.997 | locus YJL129C, strain trk1, stronger effect = lower value 1.02 | locus YJL134W, strain LCB3, stronger effect = lower value 0.991 | locus YJL154C, strain vps35, stronger effect = lower value 1 | locus YJL164C, strain tpk1, stronger effect = lower value 0.993 | locus YJL166W, strain qcr8, stronger effect = lower value 0.957 | locus YJL168C, strain set2, stronger effect = lower value 0.993 | locus YJL187C, strain SWE1 (second series), stronger effect = lower value 0.887 | locus YJL187C, strain SWE1, stronger effect = lower value 1 | locus YJR043C, strain POL32, stronger effect = lower value 1.01
0.876 (active) and 1 (inactive): locus YHR030C, strain SLT2, stronger effect = lower value
0.696 (active) and 0.99 (inactive): locus YJL095W, strain BCK1, stronger effect = lower value
active: locus YAL021C, strain ccr4, stronger effect = lower value 0.899 | locus YAL026C, strain drs2, stronger effect = lower value 0.77 | locus YBR021W, strain FUR4, stronger effect = lower value 0.561 | locus YDL035C, strain GPR1, stronger effect = lower value 0.824 | locus YDL074C, strain BRE1, stronger effect = lower value 0.674 | locus YDL134C, strain PPH21, stronger effect = lower value 0.812 | locus YDR137W, strain rgp1, stronger effect = lower value 1.21 [resistant] | locus YDR162C, strain NBP2, stronger effect = lower value 0.725 | locus YDR388W, stronger effect = lower value 0.825 | locus YFR010W, strain ubp6, stronger effect = lower value 0.882 | locus YGR135W, strain pre9, stronger effect = lower value 0.784 | locus YGR252W, strain gcn5, stronger effect = lower value 0.527 | locus YHR027C, strain rpn1, stronger effect = lower value 0.915 | locus YIL066C, strain RNR3, stronger effect = lower value 0.836
